# “And” between values parts separate entries of the source, which are not always exact repeats. Identical values can stand only once. Results filed as inconclusive are left out. Unmarked numbers belong to inactive results. The source made the active and inactive calls. The call rests on the fitted dose curve; in most records, active means well fitted curve in the direction sought with a large enough effect; inconclusive means small, poorly fitted or top-dose-only effect, or another doubt; inactive means no such curve, though single readings can be large; an effect the other way counts as inactive or inconclusive.
# Columns and labels:
# [1] = Viability qHTS for spleen associated tyrosine kinase inhibitor (SYKi) naive MV4-11 cells (AID 1963823); further: nearly all actives have a fitted effect of over 40% in size
# In short: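 Read-out: CellTiter-Glo luminescence. Exposure: 72 hr, 37 C, 5% CO2, 95% humidity. Cells: MV4-11 without SYK inhibitor history, 500/well, qHTS format.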
# [2] = Viability qHTS for spleen associated tyrosine kinase inhibitor (SYKi) drug resistant MV4-11 cells (AID 1963824); further: nearly all actives have a fitted effect of over 35% in size
# In short: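 SYK inhibitor-resistant MV4-11 AML cells, 500 per well, added to predispensed compounds and incubated 72 hr at 37 C, 5% CO2. Viability measured by CellTiter-Glo luminescence after 10 min at room temperature.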
# [3] = Quantitative highthroughput screen to assess conditional lethalithy of NOMO1 cells grown in RPMI1640 with untreated serum (RPMI+s) (AID 1963876); further: nearly all actives have a fitted effect of over 35% in size;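 on Viability: 100% = DMSO wells and 0% = empty wells without cells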
# In short: (§1)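 Each medium arm—HPLM with 10% dialyzed FBS, or RPMI1640 with 5 mM glucose and 10% untreated or dialyzed FBS—was screened against an 11-point, 3-fold compound titration for 48 h at 37 °C, with CellTiter-Glo luminescence as endpoint.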
# [4] = Quantitative highthroughput screen to assess conditional lethalithy of NOMO1 cells grown in RPMI1640 with dialyzed fetal bovine serum (RPMI+ds) (AID 1963877); further: nearly all actives have a fitted effect of over 30% in size;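 on Viability: series mostly up to about 46 µM; 100% = DMSO control wells and 0% = empty wells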
# In short: as §1
# [5] = Quantitative highthroughput screen to assess conditional lethalithy of P12 Ichikawa cells grown in Human Plasma-Like Medium with dialyzed fetal bovine serum (HPLM+ds) (AID 1963879); conditions: Potency: viability; further: nearly all actives have a fitted effect of over 35% in size
# In short: as §1
# [6] = Quantitative highthroughput screen to assess conditional lethalithy of P12 Ichikawa cells grown in RPMI1640 with dialyzed fetal bovine serum (RPMI+ds) (AID 1963880); conditions: Potency: P12-Ichikawa viability; further: nearly all actives have a fitted effect of over 35% in size
# In short: as §1
# [7] = Quantitative highthroughput screen to assess conditional lethalithy of P12 Ichikawa cells grown in RPMI1640 with untreated serum (RPMI+s) (AID 1963881); conditions: Potency: viability; further: nearly all actives have a fitted effect of over 35% in size
# In short: as §1
# [8] = Quantitative highthroughput screen to assess conditional lethalithy of SEM cells grown in Human Plasma-Like Medium with dialyzed fetal bovine serum (HPLM+ds) (AID 1963882); further: nearly all actives have a fitted effect of over 35% in size
# In short: as §1
# [9] = Quantitative highthroughput screen to assess conditional lethalithy of SEM cells grown in RPMI1640 with unreated serum (RPMI+s) (AID 1963883); further: nearly all actives have a fitted effect of over 35% in size
# In short: as §1
# [10] = Quantitative highthroughput screen to assess conditional lethalithy of SEM cells grown in RPMI1640 with dialyzed fetal bovine serum (RPMI+ds) (AID 1963884); further: nearly all actives have a fitted effect of over 35% in size
# In short: as §1
# [11] = Cellular viability qHTS for adrenocortical cancer (ACC) cell line SW-13 (AID 1963989); conditions: SW-13 ACC cells viability, CellTiter-Glo, 48 h; activity (max response): stronger effect = lower value; further: nearly all actives have a fitted effect of over 65% in size;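 on activity (max response): cells grown in serum-free medium with ITS supplement; on the % scale 0 is the no-effect control and ±100 the full control effect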
# In short: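 Here, serum-free SW-13 cultures were dosed up to 46 uM. Following 48 h, ATP-dependent luminescence (CellTiter-Glo) reported viable cells, and logistic modeling produced IC50 values.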
# [12] = Quantitative highthroughput screen to assess conditional lethalithy of NOMO1 cells grown in Human Plasma-Like Medium with dialyzed fetal bovine serum (HPLM+ds) (AID 1963878); further: nearly all actives have a fitted effect of over 35% in size;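 on Viability: 100% = DMSO wells and 0% = empty wells on each plate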
# In short: as §1
# Potency means the concentration at half of the fitted maximal effect.
smiles,measurement,setting,value
COc1cc2c(cc1OC)[C@@]13CCN4CC5=CCO[C@H]6CC(=O)N2[C@H]1[C@H]6[C@H]5C[C@H]43,Potency,[1],inactive
same,Potency,[2],inactive
CC(=O)O[C@H]1CN2CCC1CC2,Potency,[1],inactive
same,Potency,[2],inactive
COC(=O)C1(C)CCC(O)C2(C)c3cc(O)c(C(C)C)cc3C(O)C(OC(C)=O)C12 (centres undefined),Potency,[1],inactive
same,Potency,[2],inactive
CN1Cc2c(ccc3c2OCO3)[C@@H]2[C@H]1c1cc3c(cc1C[C@@H]2O)OCO3,Potency,[1],3.21 µM (active)
same,Potency,[2],2.55 µM (active)
C=C(CO)C(=O)O[C@H]1C/C(C)=C/CC/C(CO)=C/[C@H]2OC(=O)C(=C)[C@H]12,Potency,[1],inactive
same,Potency,[2],inactive
N[C@@H](Cc1ccc(N(CCCl)CCCl)cc1)C(=O)O,Potency,[1],10.6 µM (active) and 833 nM (active)
same,Potency,[2],7.5 µM (active) and 742 nM (active)
same,Potency,[3],10.5 µM (active)
same,Potency,[4],9.35 µM (active)
same,Potency,[5],10.5 µM (active)
same,Potency,[6],5.9 µM (active)
same,Potency,[7],4.69 µM (active)
same,Potency,[8],4.18 µM (active)
same,Potency,[9],2.64 µM (active)
same,Potency,[10],2.96 µM (active)
same,activity (max response),[11],-19.4%
CC1Oc2cc3c(-c4c(O)cc(O)c5c(O)c6c(cc45)OC(C)C(C)C6=O)c(O)cc(O)c3c(O)c2C(=O)C1C (centres undefined),Potency,[1],5.17 µM (active)
same,Potency,[2],4.61 µM (active)
CN1CCc2cc3c(cc2C1C1OC(=O)c2c1ccc1c2OCO1)OCO3 (centres undefined),Potency,[1],inactive
same,Potency,[2],inactive
O=C1Nc2ccc3ncsc3c2/C1=C/c1cnc[nH]1,Potency,[1],0.082 µM (active)
same,Potency,[2],0.164 µM (active)
C#C[C@]1(O)CC[C@H]2[C@@H]3CC[C@H]4Cc5nc6nc7ccccc7n6cc5C[C@]4(C)[C@H]3CC[C@@]21C,Potency,[1],9.2 µM (active)
same,Potency,[2],7.31 µM (active)
COC1CC(O[C@H]2CC[C@]3(C)C4CC[C@]5(C)[C@@H](C6=CC(=O)OC6)[C@@H](OC(C)=O)C[C@]5(O)C4CC[C@@H]3C2)OC(C)C1O (some centres undefined),Potency,[1],0.252 µM (active)
same,Potency,[2],0.178 µM (active)
CCN1CC2(COC)C3[C@@H](OC)C4C1C3(C1C[C@]3(O)[C@H](OC(=O)c5ccccc5)C1[C@]4(OC(C)=O)[C@@H](O)[C@@H]3OC)[C@H](OC)C[C@H]2O (some centres undefined),Potency,[1],inactive
same,Potency,[2],inactive
CC[C@@]1(O)C(=O)OCc2c1cc1n(c2=O)Cc2cc3ccccc3nc2-1,Potency,[1],0.0235 µM (active)
same,Potency,[2],0.0235 µM (active)
same,Potency,[3],0.0743 µM (active)
same,Potency,[4],0.0662 µM (active)
same,Potency,[12],0.0662 µM (active)
same,Potency,[5],0.0296 µM (active)
same,Potency,[6],0.0209 µM (active)
same,Potency,[8],0.0469 µM (active)
same,Potency,[9],0.0235 µM (active)
same,Potency,[10],0.0264 µM (active)
same,Potency,[11],0.126 µM (active)
CCN1C[C@]2(COC(=O)c3ccccc3N3C(=O)C[C@H](C)C3=O)CC[C@H](OC)[C@@]34[C@@H]5C[C@H]6[C@H](OC)[C@@H]5[C@](O)(C[C@@H]6OC)[C@](O)([C@@H](OC)[C@H]23)[C@@H]14,Potency,[1],inactive
same,Potency,[2],inactive
CC[C@@H](C(N)=O)N1CCCC1=O,Potency,[1],inactive
same,Potency,[2],inactive
same,Potency,[3],inactive
same,Potency,[4],inactive
same,Potency,[12],inactive
same,activity (max response),[11],-2.57%
Clc1ccc(N2C[C@H]3CC[C@@H](C2)N3)nn1,Potency,[1],inactive
same,Potency,[2],inactive
COc1ccc(CN(C(=O)[C@@H](N)Cc2c(C)cc(C(N)=O)cc2C)[C@@H](C)c2ncc(-c3ccccc3)[nH]2)cc1C(=O)O,Potency,[1],inactive
same,Potency,[2],inactive
CC1CCCC(O)CC(=O)Cc2cc(O)cc(O)c2C(=O)O1 (centres undefined),Potency,[1],inactive
same,Potency,[2],inactive
CO[C@H]1[C@@H](O)[C@@H](C)O[C@@H](O[C@@H]2C=C3C(OC(C)=O)CC4(O)C(CC[C@]5(C)[C@@H](C6=CC(=O)OC6)CC[C@]45O)[C@@]3(C)CC2)[C@@H]1O (some centres undefined),Potency,[1],0.0685 µM (active)
same,Potency,[2],0.0769 µM (active)
COc1ccc(CCNCc2ccc(OC)c3ccccc23)cc1,Potency,[1],9.2 µM (active)
same,Potency,[2],8.2 µM (active)
CCC(C)(O)C1(C(=O)O)COC(=O)C1 (centres undefined),Potency,[1],inactive
same,Potency,[2],inactive
O=C(O)P(=O)(O)O,Potency,[1],inactive
same,Potency,[2],inactive
C=C(CO)C(=O)O[C@H]1CC(=C)[C@@H]2C[C@H](O)C(=C)[C@@H]2[C@H]2OC(=O)C(=C)[C@@H]21,Potency,[1],1.8 µM (active)
same,Potency,[2],1.61 µM (active)
COC1C=CC23c4cc5c(cc4COC2(O)CN(C)C3C1)OCO5 (centres undefined),Potency,[1],inactive
same,Potency,[2],inactive
CC(C)C(=O)O[C@H]1[C@@H]2[C@H](C)C(=O)O[C@@H]2C[C@@H](C)[C@@H]2C=CC(=O)[C@]21C,Potency,[1],3.6 µM (active)
same,Potency,[2],2.27 µM (active)
COc1ccc2c(c1)[nH]c1c(C)nccc12,Potency,[1],13 µM (active)
same,Potency,[2],14.6 µM (active)

# — PubChem BioAssay (NCATS)
